Only some compounds are listed: those with a hit (about 11% of all), similar ones and a draw of the others.
Pf growth 96h – P. falciparum growth inhibition at 96 hours; P. falciparum luciferase reporter growth, 96 h; Potency, µM (top dose mostly 28.7 µM), for the others: at the highest dose activity change, negative = inhibition, most hits filed as inhibitors; actives 6.9% (n = 320,000); AID 504834
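P. falciparum expressing integrated firefly luciferase, in erythrocytes at 2% hematocrit, 0.05% parasitemia, incubated with compounds 96 h at 37 C, 5% CO2. Growth inhibition read as loss of luminescence; two-generation exposure targets delayed-death apicoplast inhibitors.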
Pf growth 48h – P. falciparum growth inhibition at 48 hours (one generation); P. falciparum luciferase growth in erythrocytes, 48 h; Potency, µM (series often up to 28.7 µM), for inactives: top-dose activity change, negative = inhibition, actives largely listed as inhibitors; actives 5.9% (n = 310,000); AID 504832
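Read-out is firefly luciferase luminescence from an integrated reporter in P. falciparum, so falling signal marks reduced parasite growth. Infected erythrocytes were at 2% hematocrit and 0.1% parasitemia (final) in Albumax-supplemented RPMI 1640.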
HCV inh – HCV inhibition; actives 3.4% (n = 340,000); Potency, µM (titrated, usually from 41.8 µM), without a hit: top-dose activity change, negative = inhibition, most hits filed as inhibitors; Huh7.5.1 HCVcc-Cre infection, luciferase reporter, 44 h
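After 44 h co-culture of compound, cells and HCVcc-Cre (~0.5 moi), substrate is added for 15 min at room temperature and luciferase measured over 15 sec. Cells were seeded at 1,000/well and pre-cultured 4 h.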
AMA1 RON2 block – AMA1-RON2 (P. falciparum) interaction inhibition | AlphaScreen AMA1-biotinylated RON2 peptide binding | Potency, µM (series often up to 58.2 µM), for inactives: top-dose activity change, negative = inhibition, hits mostly inhibitors | actives 0.2% (n = 360,000) | AID 720542;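 also: 0% = vehicle wells and -100% = peptide control; nearly all actives have a fitted effect of over 45% in size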
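AMA1 (3D7) with his tag at 25 nM final met compounds first, then biotinylated RON2 peptide at 25 nM; detection used donor plus acceptor beads, 10 µg/mL apiece, read by AlphaScreen after 30 min at room temperature.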
Starred values were filed as active, the others as inactive; ? = inconclusive; nt = no result given; [ ] = dose if it differs, or a comment. Calls follow the shape of the dose curve; as a rule, active = well fitted curve in the direction sought with a large enough effect; inconclusive = small, poorly fitted or top-dose-only effect, or another doubt; inactive = no such curve, though single readings can be large; an effect the other way counts as inactive or inconclusive. Unless noted, % is scaled to controls: 0 for no effect and ±100 for the full control effect; potency is read from the fitted curve at half-maximal effect.

SMILES | Pf growth 96h | Pf growth 48h | HCV inh | AMA1 RON2 block
Cc1nc2sccn2c(=O)c1CCN1CCC(=C(c2ccccc2)c2ccc(F)cc2)CC1 | 15µM* | 15µM* | 1%[8.37 µM] | nt
CC(C)CC(N)c1csc(NC(=O)c2cc(C(C)(C)C)nn2Cc2ccccc2)n1 (stereo unspecified) | nt | nt | nt | 89%
Cn1cccc1C(=O)NC1CCCCC1 | 15% | 34% | ? | 3%
C=Cc1c(C)c2cc3nc(cc4[nH]c(cc5nc(cc1[nH]2)C(C)=C5CCC(=O)O)c(CCC(=O)OC)c4C)[C@@]1(C)C3=CC=C(C(=O)OC)[C@H]1C(=O)OC (tested in a mixture with another compound) | 3.4µM* | 3.8µM* | nt | nt
CCCC(=O)NC(c1ccccc1)c1c(O)ccc2ccccc12 (stereo unspecified) | 11% | 0% | ? | 0%
COc1ccc(C2C3=C(N=C4SCC(=O)N42)c2ccccc2CC3)cc1OC (stereo unspecified) | 14% | 2.3µM* | -29% | 16%
COc1ccc(CCNC(=O)C2CCN(S(=O)(=O)c3cccc4nonc34)CC2)cc1OC | 8.3µM* | -12% | -16% | 18%
Cc1cc(-c2ccccc2)nc(N/N=C/c2ccccc2)n1 | 77% | 84% | ? | 37%
CCC(C)Sc1ccc([C@H]2N[C@@](Cc3ccccc3)(C(=O)OC)[C@H]3C(=O)N(C)C(=O)[C@@H]23)cc1 (stereo partly specified) | ? | 1µM* | ? | -11%
O=C(NCCCN1CCCC1=O)C1CCC(CNS(=O)(=O)c2ccc(Cl)cc2)CC1 (stereo unspecified) | 12µM* | 4% | 13% | 25%
O=C(CN1N=C(c2ccccc2)CCC1=O)NCCCN1CCc2ccccc2C1 | -4% | -12% | -12% | -2%[11.6 µM]
Cc1cccc(C)c1NC(=O)CN(C)C(=O)c1ccccc1OCc1ccc(F)cc1 | -1% | ? | -14% | 13%
Cc1c(Cl)cccc1NC(=S)N1CCN(S(=O)(=O)c2cccs2)CC1 | ? | 1.9µM* | -10% | 1%
Cc1cc(C(=O)N/N=C/c2sc(N3CCOCC3)nc2-c2ccccc2)c(C)o1 | ? | ? | ? | 2%
O=C1C(Nc2cccc(O)c2)=C(N2CCCCC2)C(=O)c2ccccc21 | 0.41µM* | ? | 2% | ?
COc1cc(/C=C/c2ccc3cccc(O)c3n2)c(Br)cc1O | 21% | ? | nt | nt
CCNC(=O)c1sc2cc(C)ccc2c1Cl | 13µM* | 37% | ? | -5%
CC(CC(=O)Nc1nnc(CC(C)(C)C)s1)c1ccccc1 (stereo unspecified) | ? | 7% | 12% | 6%
Cc1cc(=O)oc2cc3oc(=O)cc(C)c3cc12 | 4.7µM* | 3% | 9% | 14%
CC1(C)CC(NC(=O)COc2ccc(Br)cc2Cl)CC(C)(C)N1 | -22% | -9% | 25µM* | -1%
COc1cc(NC(=O)c2ccc([N+](=O)[O-])cc2)ccc1NC(=O)C(C)C | 1% | 70% | ? | 20%
C=C(Br)Cn1c(CCC)nc2ccccc21 | 10µM* | -14% | 5% | -7%
COc1ccc(COC(=O)C2=C(C)NC(=O)NC2c2ccc(OC)c(OC)c2)cc1 (stereo unspecified) | 191% | ? | -14% | -5%
O=C(COc1cccc(Cl)c1)Nc1nc(-c2ccc(S(=O)(=O)N3CCOCC3)cc2)cs1 | 9.3µM* | 8.3µM* | ? | 15%
COc1cc(OC)nc(NC(=O)CSc2nnc(-c3ccccc3)n2C2CCCCC2)n1 | nt | nt | -22% | 3%
SMILES | Pf growth 96h | Pf growth 48h | HCV inh | AMA1 RON2 block
O=C(NCCNC(=O)c1ccccc1Cl)c1ccco1 | -8% | 11% | -2% | 19%
Cc1cc(OCC(O)CN)ccc1Cl (stereo unspecified) | 0.74µM* | 24% | -8% | 13%
Cc1c(CC(=O)O)c(=O)oc2cc(OCc3ccc(Br)cc3)ccc12 | 50% | nt | 14% | -3%
Cc1ccc(NC(=O)c2ccc(Cl)c(S(=O)(=O)NCC3CCCO3)c2)c(O)c1 (stereo unspecified) | 6.6µM* | ? | ? | -4%
COc1cc(C(=O)Nc2cccc(-n3cnnn3)c2)cc(OC)c1OC | 0% | 1% | ? | 13%
CCC(CC)NC(=O)c1cc2c(C)nn(Cc3ccccc3Cl)c2s1 | nt | 13µM* | ? | 29%
O=c1c2c(nc3c(-c4cccc5ccccc45)c[nH]n13)CCC2 | 6% | 16% | -6% | 42%
Cc1cc(/C=N\NC(=O)CC(=O)NC2CCCCC2)c(C)n1-c1ccc(Cl)c(Cl)c1 | ? | 5% | 12% | -7%
CCn1c(SC(C)C(=O)NC2CCCc3ccccc32)nnc1-c1cccs1 (stereo unspecified) | 17µM* | nt | 6% | 38%
COc1ccc(CCN2CC(C(=O)NCc3cccc4[nH]ccc34)CCC2=O)cc1 (stereo unspecified) | 9.3µM* | -16% | 1% | -9%
COc1cccc(CN2C(=O)C3(C(C#N)=C(N)OC4=C3C(=O)CCC4)c3ccccc32)c1 (stereo unspecified) | 9% | 4.1µM* | -16% | 4%
CCOC(=O)Nc1c(C(=O)OC)[nH]c2cc(OC)ccc12 | ? | 14% | 25µM* | -1%
CCCN1CCc2c(sc(NC(=O)c3ccc(S(=O)(=O)N(C)c4ccccc4)cc3)c2C(N)=O)C1 | 9.3µM* | 9.3µM* | ? | -12%
Cc1cc(C(=O)O)cc(S(=O)(=O)Nc2ccccc2C(=O)NC2CC2)c1C | 69% | 18% | 10% | 9%
Cc1cccc(/C=C/c2onc(C)c2S(=O)(=O)N2CCC(C(=O)N3CCCCC3)CC2)c1 | ? | 9.3µM* | 10µM* | -7%
CCn1c(SCC(=O)Nc2ccc3c(c2)OCO3)nc2c1c(=O)n(C)c(=O)n2C | ? | 12% | 12% | 0%
CC1CCC/C=C/C2CC(O)CC2C(O)/C=C/C(=O)O1 (stereo unspecified) | ? | nt | 0.71µM* | 15%
Cc1ccc(-n2c(SCC(=O)Nc3cccc(S(N)(=O)=O)c3)nc3ccccc32)cc1 | -16% | -13% | ? | -23%
COC(=O)Cn1c(=O)c2c(nc3n2CCCN3Cc2ccccc2)n(C)c1=O | ? | -19% | -3% | 0%
COc1ccc(N2C3=C(CC4=C2CCCC4=O)C(=O)CCC3)cc1 | 12µM* | ? | ? | -12%
CCN(CC)S(=O)(=O)c1ccc(OC)c(NC(=O)C(Cc2ccccc2)N2C(=O)c3ccccc3C2=O)c1 (stereo unspecified) | -10% | 9% | -13% | nt
COc1ccc(N(Cc2ccccc2)S(=O)(=O)c2cc(C(=O)O)ccc2Cl)cc1 | ? | 27% | -1% | 0%
Cc1sc2nc(CSCC(=O)NC3(C#N)CCCCC3)[nH]c(=O)c2c1C | -14% | ? | -13% | 5%
COc1ccccc1OCc1cc(C(=O)N(C)CCC2CCCCO2)no1 (stereo unspecified) | ? | 8% | 0% | -2%
CSCC[C@H](NC(=O)OC(C)(C)C)c1nnc(SCc2ccc(F)cc2)o1 | ? | ? | ? | -5%
Cc1ccccc1S(=O)(=O)N1C[C@H]2[C@H]3C(=O)N(c4ccccc4)C(=O)[C@H]3CC(=O)[C@H]2[C@@H]1c1ccc(Cl)cc1 | nt | nt | nt | 4%
COc1ccc(/C=C(/NC(=O)c2ccccc2OC)C(=O)Nc2ccc(C(=O)O)cc2)cc1 | 9.3µM* | -9% | -1% | 7%
Cc1onc(-c2c(Cl)cccc2Cl)c1C(=O)N=C(N)N1CC(C)OC(C)C1 (stereo unspecified) | 12µM* | 3.3µM* | -13% | 3%
CCC(CO)NS(=O)(=O)c1cc(-c2nn(C)c(=O)c3ccccc23)ccc1C (stereo unspecified) | 137% | -4% | ? | -1%

Compound activity deposited in PubChem by National Center for Advancing Translational Sciences (NCATS).
